# Laboratory results from PubChem BioAssay (NCI).
# This is part of a sample that, as a whole, favours compounds with a hit. Of some 79,000 tested, about 15% had one in any assay. A number with no mark means an inactive call. Calls of active or inactive are those of the source. No stated cut-off is given here; in the data, active means growth inhibition above about 70%; inactive means the rest.
# Tests used:
# [1] = NCI Yeast Anticancer Drug Screen. Data for the rad50 strain (AID 155);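 further: 0% = growth of vehicle-only cultures of the same strain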; conditions: S. cerevisiae rad50 strain growth inhibition, active compounds read high
# In short: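 Readout: growth inhibition relative to vehicle-treated cultures. Compound exposure was carried out in a genetically defined yeast strain deficient in DNA damage repair.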
# [2] = NCI Yeast Anticancer Drug Screen. Data for the mec2-1 strain (AID 157); conditions: S. cerevisiae mec2-1 strain, active compounds read high
# In short: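 Strain: mec2-1 (DNA repair/cell cycle alteration). Compound exposure, then growth measured; inhibition expressed relative to vehicle.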
# [3] = NCI Yeast Anticancer Drug Screen. Data for the sgs1 mgt1 strain (AID 161);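 further: 0% = growth of cultures given vehicle only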; conditions: S. cerevisiae sgs1 mgt1 strain, active compounds read high
# In short: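 Test agents were incubated with a DNA-repair-mutant yeast strain. Growth was then read and compared against vehicle-treated controls.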
# [4] = NCI Yeast Anticancer Drug Screen. Data for the cln2 rad14 strain (AID 165);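 further: 0% = growth equal to vehicle treated cultures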; conditions: S. cerevisiae cln2 rad14 strain, active compounds read high
# In short: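 Compounds are applied to the cln2 rad14 yeast strain, and growth is then compared with that of vehicle-treated cultures to give inhibition.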
# [5] = NCI Yeast Anticancer Drug Screen. Data for the bub3 strain (AID 167); conditions: S. cerevisiae bub3 mutant strain, active compounds read high
# In short: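 Readout: yeast growth inhibition, expressed relative to vehicle-only wells. The test organism is a mutant strain from a panel with lesions in DNA repair or checkpoint genes.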
# [6] = NCI Yeast Anticancer Drug Screen. Data for the mlh1 rad18 strain (AID 175); conditions: S. cerevisiae mlh1 rad18 strain growth inhibition, active compounds read high
# In short: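 Read-out is yeast growth inhibition, calculated against vehicle-only controls. The compound was applied to a strain engineered with DNA damage repair alterations.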
# [7] = at 5.0 µM (retest, dose inferred, filed as 0.5)
# [8] = at 50.0 µM (retest, dose inferred, filed as 5.0)
Compound,"growth inhibition [1, 7]","growth inhibition [1, 8]",growth inhibition ([1]; at 50.0 µM),"growth inhibition [2, 7]","growth inhibition [2, 8]",growth inhibition ([2]; at 50.0 µM),"growth inhibition [3, 7]","growth inhibition [3, 8]",growth inhibition ([3]; at 50.0 µM),"growth inhibition [4, 7]","growth inhibition [4, 8]",growth inhibition ([4]; at 50.0 µM),"growth inhibition [5, 7]","growth inhibition [5, 8]",growth inhibition ([5]; at 50.0 µM),"growth inhibition [6, 7]","growth inhibition [6, 8]",growth inhibition ([6]; at 50.0 µM)
N#CC(C(=O)C(=O)Nc1cccc(C(F)(F)F)c1)c1ccccc1 (configuration not stated),-23%,90% (active),-23.1%,-12%,76% (active),10.2%,-19%,75% (active),16.6%,-9%,90% (active),-20.7%,-10%,94% (active),6.55%,34%,83% (active),12.7%
O=S(=O)(O)C(O)c1ccc2ccc3cccc4ccc1c2c34 (configuration not stated),12%,95% (active),94.4% (active),-2%,96% (active),95.3% (active),4%,92% (active),67.8%,-4%,84% (active),77.5% (active),-3%,94% (active),97.5% (active),3%,95% (active),97% (active)
Cc1cccc2c1Oc1ccccc1C2N1C(=O)/C(=C/c2ccccc2Cl)SC1=S (configuration not stated),99% (active),74% (active),60.1%,99% (active),48%,29.1%,100% (active),29%,38.4%,96% (active),1%,16.4%,99% (active),74% (active),12.6%,99% (active),72% (active),64.2%
OC(C/C(CNNc1ccccc1)=N/Nc1ccccc1)(C(F)(F)F)C(F)(F)F,6%,-9%,71.2% (active),-2%,76% (active),83.8% (active),-6%,5%,69.2%,2%,75% (active),55.4%,-1%,59%,74.6% (active),14%,78% (active),89% (active)
CCCCCC(/C=N/Nc1nc(C)cc(=O)[nH]1)=C\c1ccccc1,9%,45%,31.3%,-1%,50%,30.8%,3%,81% (active),29.9%,3%,39%,44.1%,-1%,83% (active),53%,-8%,37%,70.5% (active)
CC1C(CCC(=O)O)OC2CC3C4CCC5CC(O)CCC5(C)C4CCC3(C)C21 (configuration not stated),4%,56%,82.3% (active),7%,96% (active),90% (active),22%,89% (active),95.5% (active),8%,90% (active),93.7% (active),4%,66%,86.4% (active),16%,91% (active),85.3% (active)
CC(=O)Oc1ccc2c(c1)CCC1C2CCC2(C)C1CCC21CO1 (configuration not stated),-4%,60%,89.7% (active),-6%,18%,28.6%,-3%,54%,73.4% (active),1%,11%,52.2%,3%,44%,83% (active),-6%,29%,66.7%
CCC(=O)C(CC)(c1ccc(OC(C)=O)cc1)c1ccc(OC(C)=O)cc1,13%,82% (active),-20.3%,24%,73% (active),-1.2%,9%,75% (active),53.1%,9%,33%,14.7%,9%,59%,35.1%,21%,93% (active),-1.85%
COc1ccc(-n2cc(-c3ccc(Cl)cc3)c3c(N)ncnc32)cc1,20%,99% (active),95.6% (active),23%,99% (active),94.6% (active),63%,99% (active),98.2% (active),13%,25%,87.1% (active),0%,3%,91% (active),20%,99% (active),88% (active)
